# Cdc25B block – inhibitors of human Cdc25B phosphatase. recombinant Cdc25B, OMFP fluorescence Ex485/Em525. inhibition, %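 (compounds tested at 10 µM final in the well)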. AID 368. 65,000 compounds, 0.1% hits; in the data active = inhibition above about 50%
# M1 antag – M1 muscarinic receptor (rat) antagonism; CHO-M1 cells, Fluo-4 calcium, ACh EC80 antagonist mode; active compounds read low; 64,000 compounds, 3.4% hits; B-score at 10 µM; P08482;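 active = calcium fluorescence response, raw or row-and-column corrected B-score, differing from the plate sample mean either way at a set confidence level, mostly lower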
# MMP13 inh – inhibitors of human MMP13; P45452; MMP-13 fTHP FRET cleavage, Mca fluorescence; inhibition, % at 4 µM; 65,000 compounds, 0.07% hits;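 active = inhibition above the mean of compound-free control plate wells plus 3 SD, cut at about 14% in these data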;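 note: 0% = DMSO wells and 100% = wells with reference MMP-13 inhibitor after basal subtraction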
# DUSP1 inh – inhibitors of human MKP-1 phosphatase | inhibition, %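 (compounds tested at a single concentration somewhere between 10 and 100 µM)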 | recombinant MKP-1, OMFP hydrolysis fluorescence | 65,000 compounds, 0.15% hits | AID 374;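 active = inhibition above about 50%, limit read from the data; inconclusive = inhibition over screen mean plus 3 SD, below that limit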;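 note: 0% = DMSO max control wells and 100% = wells with enzyme stopped by NaOH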
# M1 ag – agonists of M1 muscarinic receptor. CHO-M1 cells, Fluo-4 calcium fluorescence, agonist mode; active compounds read high. B-score at 10 µM. 64,000 compounds, 3% hits;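 active = fluorescence rise, raw or as B-score row- and column-corrected plate score, outside the 99.7% band of its plate's samples, either direction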
# Hsp90 block – displaces geldanamycin probe from tumor Hsp90. P07900. NCI-N417 lysate Hsp90, Cy3B-geldanamycin FP displacement. inhibition, % at 30 µM. 64,000 compounds, 0.35% hits. AID 429;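 active = inhibition above 50%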;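 note: 0% = tracer plus lysate wells and 100% = tracer alone without lysate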
# M1 agonist conf – rat M1 muscarinic agonism, confirmation | shares compounds with M1 ag | CHO-M1 cells, Fluo-4 calcium fluorescence, agonist mode; actives lie on both sides | fluorescence change (max-min) at 10 µM | 1,700 compounds, 19% hits | AID 1488;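 active = fluorescence change differs from the solvent-only DMSO control mean at a set confidence level in both duplicate runs; inconclusive = differs from solvent-only control mean in just one of two runs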;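 note: an EC20 dose of acetylcholine follows compound addition during the same imaging run; raw fluorescence intensity difference in instrument units with no normalization to controls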
# M4 ag counter – rat M4 muscarinic agonism, M1 counter-screen; shares compounds with M1 ag; CHO M4/Gqi5 cells, Fluo-4 calcium fluorescence, agonist mode; actives lie on both sides; fluorescence change (max-min) at 10 µM; 1,700 compounds, 9% hits; AID 1741;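 active = fluorescence change differing from the plate's solvent-only control wells at 99.7% confidence in both duplicates, whether higher or lower; inconclusive = differs from solvent controls in only one of two duplicates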
# Target sequence (P08485 whole entry, looked up): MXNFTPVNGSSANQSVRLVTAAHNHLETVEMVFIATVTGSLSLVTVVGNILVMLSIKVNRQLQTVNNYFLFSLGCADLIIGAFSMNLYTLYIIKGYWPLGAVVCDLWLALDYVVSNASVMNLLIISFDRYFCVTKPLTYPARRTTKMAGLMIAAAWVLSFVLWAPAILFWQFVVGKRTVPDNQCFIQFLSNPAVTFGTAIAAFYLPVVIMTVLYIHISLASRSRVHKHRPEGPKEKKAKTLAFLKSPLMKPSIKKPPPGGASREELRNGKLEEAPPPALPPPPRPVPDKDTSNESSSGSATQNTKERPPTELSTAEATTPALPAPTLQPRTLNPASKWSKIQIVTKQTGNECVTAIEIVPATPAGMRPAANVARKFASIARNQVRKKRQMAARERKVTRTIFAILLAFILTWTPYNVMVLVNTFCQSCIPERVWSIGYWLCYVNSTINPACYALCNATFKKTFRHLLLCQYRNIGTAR
# Numbers without * were called inactive; i = inactive; ? = inconclusive; . = no result given. Compounds with a hit are over-represented: about 6.1% of the library has one in this group of screens.
SMILES,Cdc25B block,M1 antag,MMP13 inh,DUSP1 inh,M1 ag,Hsp90 block,M1 agonist conf,M4 ag counter
Cn1cccc1-c1nc2ccc(NC(=O)c3cccs3)cc2[nH]1,4,-0.64,-2,-6,8.5*,-3,?,-48
CCOC(=O)CCc1c(C)nc(SCCN2CCCC2)c(C#N)c1C,-6,-0.099,1,-14,-0.66,-3,.,.
O=C(NCC(c1cccnc1)N1CCOCC1)Nc1ccccc1 (configuration not stated),-10,-1.4,4,0,1.6,-1,.,.
O=C(O)C1CCC(=O)N1C1CCCC1 (configuration not stated),-25,0.75,0,2,5*,-3,-29*,?
CCOC(=O)N1CCN(c2cc(NCCC(=O)O)c3c4c(onc24)-c2ccccc2C3=O)CC1,39,0.7,5,41,14*,29,-7.4,-21
O=C1NC(=S)SC1=C1CCCCCC1,7,-0.99,-6,9,-1.4,-7,.,.
CCn1cc(C(=O)NCc2ccccn2)c(=O)c2cc(S(=O)(=O)N3CCCCC3)ccc21,-2,1.2,-2,33,11*,65*,73*,17
CC1=C(C(=O)OC(C)C)C(c2cccs2)N2C(=O)CCSC2=N1 (configuration not stated),-12,0.15,3,-6,0.18,-5,.,.
CCN1C(=O)c2ccccc2S(=O)c2ccc(C(=O)NCCCN3CCCC3=O)cc21 (configuration not stated),4,-0.7,3,0,0.14,-2,.,.
CC(C)[C@H](NC(=O)[C@@H]1CSCN1C(=O)OC(C)(C)C)C(=O)NCC1CCC(C(=O)O)CC1 (some centres not stated),-7,1,-3,-18,1.8*,0,-4.4,?
CCCC(=O)Nc1ccccc1NC(=O)CN(C)S(=O)(=O)c1ccccc1,-10,-0.086,2,-3,0.85,0,.,.
O=C(Nc1cccc2nsnc12)C1CC(=O)N(c2ccccc2)C1 (configuration not stated),-2,0.015,0,-24,-2.7*,-2,?,?
Cc1ccc2[nH]c3c(c2c1)CN(C(=O)CN1CCN(c2cccc(C)c2C)CC1)CC3,3,-0.31,2,21,-3*,-6,37,-5.4
CCCCn1c(SCC(=O)Nc2nnc(C)s2)nnc1-c1ccoc1C,-4,-0.4,2,-20,3.2*,0,?,-38
COc1cccc(CNC(=O)C2CCN(S(=O)(=O)c3c(C)nn(C)c3C)CC2)c1,-5,-0.43,5,8,0.096,-1,.,.
CCn1c(SCC(=O)Nc2ccccc2N2CCCCC2)nc2c1c(=O)n(C)c(=O)n2C,-4,-1.3,-6,3,2*,1,-17,-13
O=C1C2C3CCCC3=C3CCCC3C2C(=O)N1c1ccc(Cl)cc1 (configuration not stated),-2,-0.9,6,0,4.2*,-13,?,-38
CC(C)Nc1nc(SCC(=O)Nc2ccccc2)nc(N2CCOCC2)n1,0,0.66,-5,16,-1.5,-5,.,.
Cc1ccc(S(=O)(=O)c2cc3c(=O)n4ccccc4nc3n(CC3CCCO3)c2=N)cc1 (configuration not stated),4,-1.5,-155,-5,-0.017,-16,.,.
COCCN1C(=O)C(CC(=O)Nc2ccc(C(=O)O)cc2)SC1=Nc1ccccc1 (configuration not stated),-11,0.31,3,16,0.08,.,.,.
N#Cc1nc(COc2cccc(Cl)c2)oc1N1CCN(c2ccccc2)CC1,-10,-0.66,0,1,-0.9,-6,.,.
O=C(c1ccc(NS(=O)(=O)c2ccccc2)cc1)N1CCCC1,-2,0.14,-2,-3,-0.38,0,.,.
O=C(CSc1nnc(Cc2cccs2)n1C1CCCCC1)N1CCCc2ccccc21,-9,-2.2*,-2,25,3*,-3,-8.9,-21
O=C(O)[C@@H](c1ccccc1)N1Cc2ccccc2C1=O,-2,-0.25,0,9,3*,-2,?,-31
COc1ccccc1NC(=O)C1=C(C)Nc2nc(-c3cccs3)nn2C1c1cccc(O)c1 (configuration not stated),14,-1.3,2,33,8.5*,-3,?,?
SMILES,Cdc25B block,M1 antag,MMP13 inh,DUSP1 inh,M1 ag,Hsp90 block,M1 agonist conf,M4 ag counter
CCC(C)(C)n1nnnc1CN(Cc1cc2cc(OC)c(OC)cc2[nH]c1=O)C1CCCC1,-8,-0.2,-28,-12,-0.031,2,.,.
COc1ccc(C2(O)CCN(C(=O)Cc3cccnc3)CC2)cc1,-7,0.16,-2,8,0.13,.,.,.
COc1cccc(C2C=C(c3cccs3)Nc3ncnn32)c1OC (configuration not stated),16,-0.14,-6,12,8.1*,1,42,39
Cc1ccsc1C(=O)OCc1csc(-c2ccccc2)n1,-15,-0.59,0,-14,-0.97,-1,.,.
Cc1ccc(/C=c2\s/c(=C(/C#N)C(=O)N3CCCC3)n(Cc3ccco3)c2=O)s1,3,-0.088,10,20,3*,-8,2,3.2
O=C(CCCn1c(=O)c2sccc2n(CC(=O)OCc2ccccc2)c1=O)NCc1ccco1,-8,-1.4,2,26,4.7*,-5,-28*,-72*
C=C1c2cc(OC)ccc2NC(=O)N1CC,7,0.069,-46,-26,8.2*,-8,71*,11
COC(=O)c1ccccc1NC(=O)C1CC(=O)N(c2ccccc2)C1 (configuration not stated),1,0.3,0,0,0.062,1,.,.
Cc1cn(-c2ccc(Br)cc2)[nH]c1=O,-5,0.75,-5,-7,2.1*,1,-18,?
Cc1nc(SCC(=O)N2CCC(C(N)=O)CC2)n[nH]1,12,-0.18,3,2,3.9*,-2,?,-45
CN1CCc2c(sc3c2C(=O)NC(c2ccc(-c4cccc(Cl)c4)o2)N3)C1 (configuration not stated),0,-1.1,-24,-2,14*,-5,14,-14
CCCn1nnnc1SCC(=O)NCc1ccc2c(c1)OCO2,3,-0.13,1,2,3*,2,-11,-22
CCN1C(=O)/C(=C2/SC(C)=C(C)N2CC)SC1=S,-8,-1,5,-15,3.2*,0,-5.1,20
CCN(CC)S(=O)(=O)c1ccc(S(=O)(=O)Nc2ccc(C(=O)N3CCCC3)cc2)cc1,4,0.88,7,-3,2.2*,-2,-9.5,-30
COc1ccc(OC)c(N=C2C(=O)Nc3ccccc32)c1,4,0.34,6,11,-0.46,-5,.,.
CN(Cc1ccccc1)S(=O)(=O)c1ccc(S(=O)(=O)N2CCN(CCC#N)CC2)cc1,-5,-1.3,2,23,0.82,-4,.,.
